Screening data: PubChem BioAssay, several laboratories
ANO1 block: mouse TMEM16A channel inhibition, primary screen. Q8BHY3. normalized B-score (activity score, 25-100; higher = stronger inhibition) at 10 µM. HEK293 TMEM16A/YFP iodide influx fluorescence, ionomycin. AID 588511. 310,000 tested, 1.2% active;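 active = ratio plate-corrected score three or more library SD toward inhibition, starting fluorescence score within five deviations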;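 also: score derived from kinetic fluorescence span divided by baseline fluorescence per well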
CRFBP-R2 block: blocks CRF-induced signaling of the CRF-BP/CRF-R2 complex; HEK293 CRF-R2/CRF-BP, CRF-induced calcium fluorescence; inhibition, % at 11.8 µM; 350,000 tested, 0.59% active; AID 588475;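 active = inhibition of the ligand-induced calcium signal above about 50% at the single tested concentration, limit read from the data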
MPTP block: permeability transition pore inhibition. isolated mouse mitochondria, Ca2+ swelling absorbance, 30 min. inhibition, % at 10 µM. 360,000 tested, 1.4% active;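 active = inhibition of 50% or more, scaled per plate between neutral and stimulator controls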;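 also: 0% = DMSO wells given calcium and 100% = 1 mM EGTA wells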
TMEM16A act: mouse TMEM16A channel activation, primary screen | Q8BHY3 | HEK293 TMEM16A/YFP-H148Q/I152L, iodide quench fluorescence; hits give low values | B-score at 10 µM | 340,000 tested, 0.3% active | AID 623877;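 active = fluorescence-ratio B-score plate-corrected deviation score at least 3 library SD below zero, with starting fluorescence score within 5 deviations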;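 also: channel opened by trigger with iodide after compound preincubation; score built on the fluorescence ratio of max minus min over baseline; more negative score means more quench and so TMEM16A activation or potentiation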
CRFR2-BP ag: CRF-BP/CRF-R2 complex agonism | HEK293 CRF-R2/CRF-BP, calcium dye fluorescence (FLIPR); percent of saturating CRF peptide response | activation, % at 13.2 µM | 350,000 tested, 0.46% active | AID 588473;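 active = activation of at least 50%, plus an integration ratio under a set limit after plate pattern correction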;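 also: plate controls were neutral control wells without compound for no effect and CRF at EC100 for full effect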
NR3A LBD binder: modulates the human NR3A ligand-binding domain | NR3A LBD differential scanning fluorimetry, Tm shift; 0% = protein alone, 100% = glycine-bound protein | Tm shift relative to glycine control, % at 25 µM | 340,000 tested, 2.5% active | AID 1259313;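 active = melting temperature shift of at least 10% of the positive control shift, at one fixed dose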
MPTP counter: Rhodamine 123 counter-screen of mitochondrial pore hits. shares compounds with MPTP block. isolated mitochondria, membrane potential, Rhodamine 123 fluorescence. inhibition, % at 10 µM. 5,000 tested, 78% active. AID 624504; in the data active = inhibition above about 22%;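 also: 0% = DMSO vehicle and 100% = positive control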
MPTP swell DR: MPTP inhibition, dose response swelling confirmation. IC50, µM. shares compounds with MPTP block. AID 651561. 780 tested, 58% active. isolated mitochondria swelling, absorbance; in the data active = IC50 below about 20 µM
MPTP cs DR: MPTP inhibitor counter-screen activity, dose response; shares compounds with MPTP block; isolated mitochondria counterscreen, fluorescence read-out; IC50, µM; 780 tested, 49% active; AID 651564; in the data active = IC50 below about 80 µM
Starred values were filed as active, the others as inactive; i = inactive; . = no result given; + = active, no number. The list is not random: actives were taken first. Their share in the collection is about 5.1%.

SMILES	ANO1 block	CRFBP-R2 block	MPTP block	TMEM16A act	CRFR2-BP ag	NR3A LBD binder	MPTP counter	others
CCN1CCN(CC(=O)Nc2ccc(S(=O)(=O)N3C(C)CCCC3C)cc2)CC1 (stereo unspecified)	i	0	0	i	0	0	.
CN1CCN(CCOC2Cc3ccccc3Sc3ccc(Cl)cc32)CC1 (stereo unspecified)	i	-19	90*	i	1	-4	-11	MPTP swell DR=6.5*;MPTP cs DR=>80
O=C(c1cc(C2CC2)on1)N1CCCC(N2CCN(c3cccc(C(F)(F)F)c3)CC2)C1 (stereo unspecified)	i	-8	-1	i	-2	1	.
COc1cccc(C(C)NC(=O)Nc2cccc(C(F)(F)F)c2)c1 (stereo unspecified)	i	9	96*	i	3	0	102*
NC(=O)c1cc([N+](=O)[O-])ccc1NCc1cccc(N)c1	i	-5	0	i	-4	0	.
COC(=O)[C@@H]1C[C@@]2(O)[C@@H](O)[C@@H](O)[C@@H](O)C[C@H]2N1Cc1ccc(C(F)(F)F)cc1	i	1	0	i	-1	2	.
Cc1ccc(NC(=O)c2cc3ccccc3cc2O)cc1	i	-6	70*	i	3	22*	73*
CCN(CC)c1ccc(NC(=O)c2ccccn2)cc1S(=O)(=O)Nc1ccccc1OC	.	-11	-2	i	2	2	.
COc1ccccc1NC(=O)Cc1csc(NC(=S)Nc2ccc(C)cc2)n1	i	-19	72*	i	-1	10	75*
NC(=O)c1c(-c2ccc(Cl)cc2Cl)csc1NC(=O)Cc1ccccc1	i	0	103*	i	1	-1	90*
Cc1cc(C(=O)Nc2ccc(Br)cc2)cs1	i	0	-1	i	0	-8	.
O=C(NCc1ccccn1)c1ccc(Cl)c(S(=O)(=O)N2CCOCC2)c1	i	-4	0	i	-2	2	.
Cc1csc2c(N3CCN(C(=S)Nc4ccc(F)cc4F)CC3)ncnc12	i	0	92*	i	-1	1	91*
Cc1cccc(OCCCCNCc2ccccc2)c1	i	-14	59*	i	-1	1	0	MPTP swell DR=6.8*;MPTP cs DR=>80
COc1ccc(OCC(=O)Nc2ccccc2Cl)cc1	i	-1	-2	i	1	0	.
CCC(C)c1ccccc1N=Cc1ccc2c(c1)OCO2 (stereo unspecified)	i	8	71*	i	-2	1	2	MPTP swell DR=>100;MPTP cs DR=>80
COc1ccc(-c2cc3c(=O)n(CC(=O)NCCCN4CCN(Cc5ccccc5)CC4)ncn3n2)cc1	i	-11	91*	i	1	5	51*
O=C(NCc1ccco1)Nc1ccc(OC(F)(F)F)cc1	i	3	52*	i	1	0	80*
CN1/C(=C/c2cc[n+](C)c3ccccc23)C=Cc2ccccc21	.	3	75*	i	-1	0	59*
CCC(NC(=O)CCc1nnc(-c2cc(C)on2)o1)C12CC3CC(CC(C3)C1)C2 (stereo unspecified)	i	-12	1	i	-1	1	.
O=C(N/N=C/c1cc(Cl)ccc1O)c1ccc(Br)cc1	i	11	92*	i	10	8	64*
CC(C(=O)NCC1CCCCC1)N1CCN(S(=O)(=O)c2cccs2)CC1 (stereo unspecified)	.	4	2	i	-2	3	.
CCc1nc2cc(NC(=O)C3(C)CCCN(C(C)C)C3)ccc2o1 (stereo unspecified)	.	.	0	.	.	.	.
O=c1[nH]cnc2c1nc(NCc1ccccc1)n2C1O[C@@H](CO)[C@H](O)[C@@H]1O (stereo partly specified)	i	-66	0	i	2	0	.
O=C(NCc1ccccc1)c1cccc2c1C(=O)c1ccc(/C=C/c3ccccc3)cc1S2(=O)=O	.	-12	1	i	16	0	.
SMILES	ANO1 block	CRFBP-R2 block	MPTP block	TMEM16A act	CRFR2-BP ag	NR3A LBD binder	MPTP counter	others
COC(=O)C1=C(C)OC(N)=C(C#N)C1c1ccccc1F (stereo unspecified)	i	8	0	i	0	1	.
CC1=NN(C(N)=S)C(=O)C1N=Nc1c(Br)cc(Br)cc1Br (stereo unspecified)	100*	36	56*	i	0	2	78*
O=S(=O)(Nc1ccc(Cl)cc1NS(=O)(=O)c1ccccc1)c1ccccc1	.	41	89*	i	36	-9	65*
CCC(C)c1ccccc1NC(=O)c1cc2cccc([N+](=O)[O-])c2[nH]1 (stereo unspecified)	i	15	61*	i	-1	-2	66*
CSc1cccc(NC(=O)Nc2ccc(Cl)cc2)c1	i	30	88*	i	7	29*	104*
O=C(C1CCC(CNS(=O)(=O)c2ccc(F)cc2)CC1)N1CCOCC1 (stereo unspecified)	i	-1	0	i	2	1	.
COc1ccc(NC(=O)C2Cc3c(-c4ccc(Cl)cc4)ccnc3O2)cc1OC (stereo unspecified)	.	.	70*	.	.	.	80*
CC(C)S(=O)(=O)c1csc(NC(=O)Nc2cccc([N+](=O)[O-])c2)c1Cl	i	3	84*	i	1	29*	69*
CCCS(=O)(=O)NC(=O)C1(C)CCN(C(=O)c2ccco2)C1 (stereo unspecified)	.	.	41	.	.	.	.
C=CCN1C(=O)C(CC(=O)O)S/C1=N/N=C/c1ccc(N(CC)CC)cc1 (stereo unspecified)	.	4	0	i	-1	-4	.
O=C(Cn1nnc(-c2ccc(Cl)cc2)n1)NC(=O)NC1CCCC1	.	7	0	.	-1	.	.
OC(CN1CCOCC1)Cn1c2c(c3ccccc31)CCCC2 (stereo unspecified)	i	-3	1	i	2	-3	.
COC(=O)c1ccc(N2CCN(S(=O)(=O)c3ccc(C)cc3)CC2)c([N+](=O)[O-])c1	i	18	56*	i	-1	-2	65*
COc1cc2c(cc1OC)C(C)N(S(=O)(=O)c1ccc(Cl)nc1)CC2 (stereo unspecified)	i	-7	0	i	0	0	.
Cc1cc(C)cc(N2C(=O)C=CC2=O)c1	.	34	0	i	3	2	.
Cc1cc(C(=O)COC(=O)COc2ccccc2C#N)c(C)n1CC1CCCO1 (stereo unspecified)	.	5	-2	i	0	-1	.
